Data reported in PubChem BioAssay AID504727 (Broad Institute, 2011).
Active and inactive are the calls of the source.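 Rule for the calls: active = fitted half-maximal concentration AC50 at or below ten times the highest valid tested dose, with signal falling as DNA is displaced (actives reach about 34 µM in these data); inconclusive = flat fit at moderate signal loss, or poor fit quality; inactive = the rest, including signal rising instead of falling.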

assay: acridine orange-DNA binding displacement – biochemical, fluorescence polarization, cherry-picked samples, set 2, artefact control for KSHV LANA DNA-binding inhibitor project, dose response (AID 504727); details: series mostly up to 35 µM; activity change, negative = DNA displacement: at the top concentration;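 for activity change, negative = DNA displacement: 0% = median of neutral control wells and -100% = mitoxantrone positive control wells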

Row | Compound | activity change, negative = DNA displacement | AC50
1 | O=C1/C(=C/c2ccco2)SC(=S)N1c1cccnc1 | 7.68% (inactive) | 
2 | C=CCn1c(C)cc(-c2csc(NC(=O)CCc3nc4ccccc4c(=O)[nH]3)n2)c1C | 5.57% (inactive) | 
3 | Nc1nc(C(F)(F)F)cc(=O)[nH]1 | 1.02% (inactive) | 
4 | Cc1nn(CC(=O)c2ccc(Br)s2)c(C)c1[N+](=O)[O-] | 21.5% (inactive) | 
5 | CCNc1ccc2noc3c2c1C(=O)c1ccccc1-3 |  | 0.935 µM (active)
6 | CCCc1nc(NCc2ccccn2)c2nnn(Cc3ccccc3F)c2n1 | -1.39% (inactive) | 
7 | O=C(O)c1ccc(-n2cccc2/C=C2/SC(=O)N(CC(=O)N3CCCC3)C2=O)cc1 | -3.47% (inactive) | 
8 | Cc1[nH][nH]c(=O)c1C(c1ccc(-c2ccc(Cl)c(C(=O)O)c2)o1)c1c(C)[nH][nH]c1=O | -0.131% (inactive) | 
9 | Cc1ccc(C)c(N2CCN(C(=O)c3cc4ccccn4n3)CC2)c1 | -11.2% (inactive) | 
10 | Cc1cc(/C=N/Nc2ccc([N+](=O)[O-])cn2)c(C)n1-c1cccc(C(=O)O)c1 | 17.9% (inactive) | 
11 | Fc1ccc(C2=CC(c3ccc(Br)o3)n3ncnc3N2)cc1 (stereo unspecified) |  | 11.7 µM (active)
12 | CN1CCN(CCCNC(=O)c2cc3c(-c4ccc(Cl)cc4)nn(C)c3s2)CC1 | -6.74% (inactive) | 
13 | O=S(=O)(O)c1cccc2cccc(Nc3ccccc3)c12 | 1.33% (inactive) | 
14 | Cc1ccccc1C1=C/C(=C(\SS/C(C(=O)c2ccc(OCC(=O)O)c(Cl)c2Cl)=C2\C=C(c3ccccc3C)SS2)C(=O)c2ccc(OCC(=O)O)c(Cl)c2Cl)SS1 | 7.96% (inactive) | 
15 | c1ccc(-c2cn3nc(-c4ccccc4)c(-c4ccccc4)nc3n2)cc1 |  | 23 µM (active)
16 | Cc1ccc(S(=O)(=O)/N=C2/C=C(Sc3ncn[nH]3)C(=O)c3ccccc32)cc1 | -0.37% (inactive) | 
